Shown is part of a subset that was picked to be rich in hits.
Tg IFNy HTS – T. gondii growth inhibition under IFN-gamma | Toxoplasma gondii growth in IFN-gamma-treated host cells; stronger effect = lower value | hit rate 3.8% among 69,000 | AID 1259416 | activity change, negative = inhibition, % (test concentration not listed); in the data active = activity change below about -70%, passing the limit was not always enough;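 also: host cells are HeLa cells infected with Toxoplasma gondii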
* = called active by the depositor; i = inactive; ! = a repeat was not active.

SMILES	Tg IFNy HTS
Cc1ccc(N2CCCC2=O)cc1S(=O)(=O)Nc1ccc2c(c1)CC(=O)N2	49
COc1ccc(CNC(=O)c2nc(Nc3ccccc3)c3ccccc3n2)cc1OC	-42
CC(C)CN1C(=O)CCc2cc(NS(=O)(=O)c3ccc(F)c(Cl)c3)ccc21	-87*
CN(C)CC1CCC2(COCCN(C(=O)Cc3ccc(F)cc3)C2)O1 (stereo not given)	17
Cc1ccc(NS(=O)(=O)c2cnn(C)c2C)cc1S(=O)(=O)N1CCOCC1	18
Cc1ccc(NC(=O)Cn2ncc3c(N4CCN(c5ccccn5)CC4)ncnc32)cc1	99
Cc1cccc(OCCN2CCN(S(=O)(=O)CCN3C(=O)CCC3=O)CC2)c1C	-3
Cc1nc(-c2ccccc2F)sc1C(=O)Nc1cnn(Cc2cccc(F)c2)c1	-89*
COc1cncc(C(=O)Nc2ccc(Cl)cc2C)c1	-51
O=c1cc(-c2ccccc2)oc2cc(O)c(O)c(O)c12	-77*!
Cc1ccc(-c2c(-c3ccncc3)cnc3cc(C)nn23)cn1	1
Cc1ccc(S(=O)(=O)N(C)C[C@@H]2Oc3cc(C#CC4CCCC4)ccc3S(=O)(=O)N([C@@H](C)CO)C[C@@H]2C)cc1	-114*
O=C(c1cc2cccnc2n(Cc2ccccc2F)c1=O)N1CCCC1	68
CCN(C(=O)c1ccc(NC(=O)C2CCC2)cc1)C1CCS(=O)(=O)C1 (stereo not given)	3
CCNC(=O)[C@H]1CC[C@@](C)(C(=O)NCCN2CCCCC2)C1(C)C	5
CCn1c(CC2CCN(S(=O)(=O)N3CCCCC3)CC2)nn(C)c1=O	0
CN(C)C[C@@H]1CC2CN(Cc3nccn3C)CCC2N1C (stereo not given in full)	-2
CSc1sc(NC(=O)Nc2ccc(Cl)cc2)cc1S(=O)(=O)C(C)C	-84*
Cn1nnnc1SCC(=O)N1CCOCC1	-3
COc1ccc(Cc2nn3c(C(=O)c4cccs4)nn(-c4ccccc4)c3nc2=O)cc1	-94*
Cc1cc(C)c(NC(=O)c2nc(Nc3ccccc3)c3ccccc3n2)c(C)c1	-78*
CC(CCc1ccco1)N(C)S(=O)(=O)c1ccc2[nH]c(=O)ccc2c1 (stereo not given)	178
COc1ccc(-c2ccc([C@H]3[C@H](C#N)N(C(=O)NC(C)C)[C@H]3CO)cc2)cc1	-55
N[C@@H]1CC[C@@H](NS(=O)(=O)c2c(Cl)nc3sccn23)C1	3
CC1(CCC#N)N=C(SCCC#N)N(c2ccccc2)C1=O (stereo not given)	-74*
SMILES	Tg IFNy HTS
c1coc(Cn2ccnc2-c2ccc(-c3ccn[nH]3)o2)c1	4
Cc1ncsc1CCC(=O)N1CCCC(N(C)C)CC1 (stereo not given)	1
O=C(CN1C(=O)CCc2cc(Br)ccc21)N1CCN(c2ccccc2)CC1	-43
CCOc1ccc(NC(=O)Cn2c(C)cc(C)nc2=O)cc1	19
Cc1ccc(CNC(=O)N2CCC3(CC2)Nc2cc(F)ccc2-n2cccc23)cc1	i
CCNC(=O)c1nc(Nc2ccc(C)cc2)c2ccccc2n1	-26
CCCCCCSc1nsc(NC(C)=O)n1	55
COc1ccc(OCCNC(=O)c2cccs2)cc1	2
COc1cccc2c1OCC(C(=O)Nc1ccc3c(c1)N(C)C(=O)CO3)C2 (stereo not given)	4
CC(C)CN1CCC(N2CCN(c3cc(N)nc(N)n3)CC2)CC1	-6
Fc1ccc([C@@H]2CCNC[C@H]2COc2ccc3c(c2)OCO3)cc1	-35
CC1CN(C)CCC1CCc1ccc(NC(=O)CC2NC(=O)c3ccccc32)cc1 (stereo not given)	-3
CCN(CC)CCOC(=O)C1(C2CCCCC2)CCCCC1	-10
COc1ccc(NC(=O)N2CCCCC2c2cccc(F)c2)cc1 (stereo not given)	0
Cc1cnn(Cc2nc(-c3ccc(NC(=O)c4cccc(F)c4)cc3)oc2C)c1	-75*
CC(C)N1CCC(N2CCC(C(=O)N(C)C)CC2)CC1	0
CCOCC1CN(C(=O)Cc2ccsc2)Cc2nccn2C1 (stereo not given)	4
NC(CN1CCOCC1)c1ccccc1 (stereo not given)	-51
CCS(=O)(=O)N1CCCn2nnc(COCC3CC3)c2C1	-1
Cc1oc(C2CCN(C(=O)Nc3cccc(Cl)c3)CC2)nc1C(=O)N1CCCC1	2
Cc1cccc(CN2CCCC3(CCN(c4cncnc4)C3=O)C2)n1 (stereo not given)	-3
C[C@@H]1CN([C@H](C)CO)C(=O)c2cc(C#Cc3ccccc3)cnc2O[C@@H]1CN(C)C(=O)c1ccccc1	17
O=C(c1ccoc1)N1CC[C@@H]2[C@@H]1CCN2S(=O)(=O)C1CC1	1
Cc1ccc(-c2nc(CNS(=O)(=O)c3c(C)cc(C)cc3C)c(C)o2)cc1	-23
C/C=C/c1ccc(C2[C@@H]3CN(C(=O)Nc4ccc(C(F)(F)F)cc4)C[C@H]2N3)cc1 (stereo not given in full)	-79*!
SMILES	Tg IFNy HTS
O=C(c1cc(-c2ccccn2)nc2ccccc12)N(Cc1ccccn1)CC1CCCO1 (stereo not given)	14
CCOc1ccccc1NC(=O)Cn1ncc2c(N3CCOCC3)ncnc21	110
CN=C1Sc2nc3c(cc2CN1C1CCCCC1)c(C(C)(C)C)nn3-c1ccccc1	-85*
CC1=CC[C@@H]2CN(C(=O)c3ccn4nnnc4c3)C[C@@H]2C1	4
COc1ccccc1CC(=O)Nc1ccc(-c2nc(Cn3cc(C)cn3)c(C)o2)cc1	-95*
CCN(CC)c1ncnc2c1cnn2CC(=O)NCc1ccc(OC)cc1	-99*
Cc1ccc(CNC2=NCCNC23CCN(S(=O)(=O)c2ccc(C)cc2C)CC3)cc1	-28
Oc1ccccc1CCc1nncn1-c1cccc(F)c1	3
CC(=O)N1C[C@@H]2C(=O)N(C)C3(CCN(S(=O)(=O)Cc4ccccc4)CC3)[C@H]2C1	-42
COc1ccc(-c2nc(C)c(CCNS(=O)(=O)c3cc(Cl)ccc3Cl)s2)cc1	410
Clc1ccccc1CSc1nc(NCc2ccccc2)c2ccccc2n1	-49
COc1ccc2c(c1)CC(NCCSc1ncn[nH]1)CC2 (stereo not given)	9
CC1CCN(c2ncnc3c2cnn3CC(=O)Nc2cccc(C(F)(F)F)c2)CC1	-72*
CC(C)(O)C#Cc1ccc(-c2n[nH]c(Cc3ccccc3)n2)o1	-24
O=C(c1cccs1)N1C[C@@H]2COC[C@@]2(COc2cccnc2)C1	-9
O=C(c1cccs1)N1CCc2c([nH]c3ccccc23)C1c1cccnc1 (stereo not given)	10
Cc1cc(NC(=O)Cn2c(=O)cc(-c3nc(C4CC4)no3)c3ccccc32)ccc1F	60
COc1ccc(C2NC(C(=O)O)CS2)cc1O (stereo not given)	7
Cc1occc1C(=O)N1C[C@H]2CN(c3cncnc3)C(=O)[C@@H]2C1	-5
Cn1c(=O)n(C)c2cc(CNC(=O)c3cccc4ccnn34)ccc21	0
CC(=O)NCCn1cnc(-c2ccccc2)c1-c1nc2ccccc2n1C	7
O=C(O)[C@H]1C[C@H](C(=O)NCc2ccncc2)CN(CCC(F)(F)F)C1	-2
CCCNc1nc(-c2ccccc2Cl)nc2ccccc12	-61
COc1ccc(CN(C)c2ccc3ccc(C(=O)N4CCC(N(C)C)C4)cn23)cc1 (stereo not given)	3
COc1cc(C(=O)NCCCCCC(=O)O)cc(OC)c1OC	5
Cc1oc(-c2ccc(OC(C)C)cc2)nc1Cn1nnc(C(=O)Nc2ccc(F)cc2F)c1C	-110*
O=C(Cc1ccccc1O)N1CCC(N2CCCC(C(=O)N3CCCC3)C2)CC1 (stereo not given)	5
CN(Cc1ccccc1C(F)(F)F)C(=O)c1ncc[nH]1	-8
O=C(c1ccn[nH]1)N1CCC2(CC(=O)N(c3ccc(F)cc3)C2)C1 (stereo not given)	-92*

High-throughput results as filed in PubChem BioAssay.
